According to PubChem BioAssay (NCATS):
Values joined by “and” are separate entries in the source; they are usually repeats but may differ in a detail not shown here. Equal entries are not always repeated. Results filed as inconclusive are left out. A call without a number means that no potency is given here. A number with no mark means an inactive call. Active and inactive are the calls of the source. Calls come from the whole dose curve; as a rule, active = well fitted curve in the direction sought with a large enough effect; inconclusive = small, poorly fitted or top-dose-only effect, or another doubt; inactive = no such curve, though single readings can be large; an effect the other way counts as inactive or inconclusive.

Legend:
[1] = target: Cellular tumor antigen p53 (Homo sapiens) (UniProt P04637); test: Primary qHTS for small molecule compounds that upregulate eGFP-tagged delta133p53alpha (in N-terminal) cells. (AID 2060322); conditions: NCI-H358 eGFP-delta133p53alpha fluorescence, 24 h; activation: active compounds read high; note: nearly all actives have a fitted effect of over 75% in size; note: potency is the fitted concentration of half-maximal effect; for activation: series mostly up to about 56 µM
Cellular tumor antigen p53 (Homo sapiens), sequence (P04637 whole entry, looked up): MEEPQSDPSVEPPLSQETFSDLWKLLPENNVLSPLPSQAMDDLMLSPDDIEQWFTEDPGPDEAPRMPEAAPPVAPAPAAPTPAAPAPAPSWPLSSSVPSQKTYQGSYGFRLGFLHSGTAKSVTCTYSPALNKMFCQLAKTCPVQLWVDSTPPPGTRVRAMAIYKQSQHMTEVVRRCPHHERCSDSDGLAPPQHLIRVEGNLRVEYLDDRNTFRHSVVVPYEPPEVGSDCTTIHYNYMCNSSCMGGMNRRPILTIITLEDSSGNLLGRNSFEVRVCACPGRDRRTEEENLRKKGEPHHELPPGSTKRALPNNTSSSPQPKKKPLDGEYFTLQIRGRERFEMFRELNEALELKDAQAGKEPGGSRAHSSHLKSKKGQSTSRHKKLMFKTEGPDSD
Outline: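 NCI-H358 cells pre-induced 24 h with 10 ng/ml doxycycline to express N-terminal eGFP-delta133p53alpha, then dosed 24 h at 37C without doxycycline; fixed, Hoechst-stained, GFP intensity by laser scanning cytometry, normalized to DMSO (0%) and 57.5 uM 5-azacytidine (100%).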

[2] = target: Aldehyde dehydrogenase, mitochondrial (Homo sapiens) (UniProt P05091); test: qHTS for Inhibitors of the Aldehyde Dehydrogenase Family (ALDH2) Primary screen (AID 2061308); note: nearly all actives have a fitted effect of over 55% in size
[3] = target: Retinaldehyde dehydrogenase 3 (Homo sapiens) (UniProt P47895); test: qHTS for Inhibitors of the Aldehyde Dehydrogenase Family (ALDH1A3) Primary screen (AID 2061315)
[4] = BET inhibitor-based combinations targeting novel dependencies in MECOM-rearranged (r) AML: SET-2 cell line (AID 2202231); conditions: SET-2 AML cells viability, CellTiter-Glo luminescence, 48 h; viability: active compounds read low, concentration not given here; note: nearly all actives have a fitted effect of over 35% in size; note: potency is the fitted concentration of half-maximal effect
Outline: (§1)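 A 48 hr incubation preceded viability reading by CellTiter-Glo, with 15 min room-temperature development. Dose series had 11 points; normalization used DMSO and empty wells; AUC was computed and mean-centered per line as Z-AUC.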

[5] = BET inhibitor-based combinations targeting novel dependencies in MECOM-rearranged (r) AML: HNT-34 cell line (AID 2202234); note: nearly all actives have a fitted effect of over 35% in size; note: potency is the fitted concentration of half-maximal effect
Outline: (§2)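 Each compound is tested in an 11-point concentration series against 500 seeded cells/well for 48 hr. The luminescent viability signal is normalized to DMSO and blank wells, then reduced to AUC and a cell-line-centred Z-AUC.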

[6] = BET inhibitor-based combinations targeting novel dependencies in MECOM-rearranged (r) AML: UCSD-AML1 cell line (AID 2202235); note: nearly all actives have a fitted effect of over 40% in size; note: potency is the fitted concentration of half-maximal effect
Outline: as §2

[7] = BET inhibitor-based combinations targeting novel dependencies in MECOM-rearranged (r) AML: AML-191 cell line (AID 2202236; note: nearly all actives have a fitted effect of over 35% in size; note: potency is the fitted concentration of half-maximal effect)
Outline: as §1

[8] = BET inhibitor-based combinations targeting novel dependencies in MECOM-rearranged (r) AML: AML-194 cell line (AID 2202237; note: nearly all actives have a fitted effect of over 40% in size; note: potency is the fitted concentration of half-maximal effect)
Outline: as §1

[9] = BET inhibitor-based combinations targeting novel dependencies in MECOM-rearranged (r) AML: MV-4-11 cell line (AID 2202233); note: potency is the fitted concentration of half-maximal effect; nearly all actives have a fitted effect of over 45% in size
Outline: as §2

Compound: CO[C@@H](C)Cn1c(=O)n(C)c2cnc3ccc(-c4cncc(C(C)(C)O)c4)cc3c21
- activation [1]: -10.7%
- Potency [2]: inactive
- Potency [3]: inactive
- Potency [4]: 934 nM (active)
- Potency [5]: 372 nM (active)
- Potency [6]: 263 nM (active)
- Potency [7]: 235 nM (active)

Compound: CN1C(=O)C(Cc2c[nH]c3ccccc23)NC1=S (stereo not given)
- activation [1]: 23.7%
- Potency [2]: inactive
- Potency [3]: inactive
- viability [4]: 99.6%
- Potency [5]: inactive
- Potency [7]: inactive
- Potency [8]: inactive

Compound: C1Cc2[nH]nc(-c3nn[nH]n3)c2C1
- activation [1]: 0.623% and -10.5%
- Potency [2]: inactive
- Potency [3]: inactive
- viability [4]: 120%
- Potency [5]: inactive
- Potency [6]: inactive
- Potency [7]: inactive
- Potency [8]: inactive

Compound: N#CC1(c2cccc(C(=O)Nc3cc(Oc4ccc5nc(NC(=O)C6CC6)sc5n4)ccc3F)c2Cl)CC1
- activation [1]: 23.6%
- Potency [2]: inactive
- Potency [3]: inactive
- viability [4]: 82.7%
- Potency [6]: inactive

Compound: Cc1cc(Nc2cc(CN3CCOCC3)c3nc(C)c(Cc4ccc(Cl)cc4F)n3n2)n[nH]1
- Potency [1]: 27300 nM (active)
- Potency [2]: inactive
- Potency [3]: inactive
- Potency [4]: 2630 nM (active)
- Potency [6]: 2350 nM (active)
- Potency [7]: 742 nM (active)
- Potency [8]: 1480 nM (active)

Compound: O=C(O)c1ccc(CCCc2ccc(OCCc3ccc(F)cc3)cc2)o1
- activation [1]: -3.57%
- Potency [2]: inactive
- Potency [3]: inactive
- Potency [4]: 20900 nM (active)
- Potency [5]: inactive
- Potency [6]: inactive
- Potency [7]: inactive
- Potency [8]: inactive

Compound: O=C(NCCCNC(=O)c1ccc[nH]c1=O)c1cc(-c2ccccc2)on1
- activation [1]: -2.33%
- Potency [2]: inactive
- Potency [3]: inactive
- Potency [4]: 13200 nM (active)
- Potency [9]: 8330 nM (active)
- Potency [8]: 14800 nM (active)

Compound: Cc1ccn(-c2ccc(-c3ncco3)cc2)c(=O)c1-c1ccc2nc(N)ncc2c1
- activation [1]: 28.6%
- Potency [2]: inactive
- Potency [3]: inactive
- viability [4]: 114%
- Potency [5]: 372 nM (active)

Compound: Cn1cc(-c2c[nH]c3ncnc(N4CCOCC4)c23)cn1
- activation [1]: -7.14%
- Potency [2]: inactive
- Potency [3]: inactive
- viability [4]: 112%
- Potency [9]: 11800 nM (active)
- Potency [6]: inactive
- Potency [7]: 20900 nM (active)
- Potency [8]: inactive

Compound: COc1ccc(-c2cnc3c(-c4cccc5ncccc45)cnn3c2)cc1
- activation [1]: 16.1%
- Potency [2]: inactive
- Potency [3]: inactive
- viability [4]: 119%
- Potency [5]: inactive
- Potency [6]: inactive
- Potency [7]: inactive
- Potency [8]: inactive

Compound: CN(C)C(=O)c1ccc(S(=O)(=O)c2ccc(NC(=O)[C@@](C)(O)C(F)(F)F)c(Cl)c2)cc1
- activation [1]: 17.9% and -11.6%
- Potency [2]: inactive
- Potency [3]: inactive
- Potency [4]: 7420 nM (active)
- Potency [9]: 4680 nM (active)
- Potency [6]: inactive

Compound: CN(C)c1ccc(C2Nc3ccc4ccccc4c3C3=C2C(=O)CC(C)(C)C3)cc1Br (stereo not given)
- activation [1]: 5.76% and 26.3%
- Potency [2]: inactive
- Potency [3]: inactive
- viability [4]: 107%
- Potency [6]: inactive
- Potency [7]: inactive

Compound: Cc1cncc2cccc(S(=O)(=O)N3CCCN(C(=O)CN)C[C@@H]3C)c12
- activation [1]: -16.4% and -8.59%
- Potency [2]: inactive
- Potency [3]: inactive
- viability [4]: 91.2%
- Potency [6]: 4170 nM (active)

Compound: NC(=O)c1cnc(-c2ccc(C3(N)CCC3)cc2)c(-c2ccccc2)c1
- activation [1]: 29% and -2.68%
- Potency [2]: inactive
- Potency [3]: inactive
- viability [4]: 104%
- Potency [9]: 3320 nM (active)
- Potency [6]: 1320 nM (active)
- Potency [8]: inactive

Compound: Cc1cccc(-c2[nH]c(CNc3ccccc3F)nc2-c2ccc3ncnn3c2)n1
- activation [1]: -27.7%
- Potency [2]: inactive
- Potency [3]: inactive
- viability [4]: 100%
- Potency [6]: inactive
- Potency [7]: inactive
- Potency [8]: inactive

Compound: Cc1ncc(Cl)cc1NCc1ccc(C(=O)NC(CC2CCCC2)C(=O)NC2CC2)s1 (stereo not given)
- activation [1]: 3%
- Potency [2]: inactive
- Potency [3]: inactive
- viability [4]: 107%
- Potency [9]: 18600 nM (active)
- Potency [6]: 833 nM (active)
- Potency [7]: 5900 nM (active)

Compound: COc1cccc(OCCCN)c1-c1cc(Nc2cnc(C#N)cn2)n[nH]1
- Potency [1]: 26900 nM (active)
- Potency [2]: inactive
- Potency [3]: inactive
- Potency [4]: 59 nM (active)
- Potency [5]: 59 nM (active)
- Potency [6]: 9.3 nM (active)
- Potency [7]: 23.5 nM (active)

Compound: CNc1nc(Nc2cnn([C@H]3CCN(C4COC4)C[C@@H]3F)c2Cl)ncc1C(F)(F)F
- activation [1]: -10.7% and -17.9%
- Potency [2]: inactive
- Potency [3]: inactive
- viability [4]: 94.3%
- Potency [9]: 1320 nM (active)
- Potency [8]: inactive

Compound: Cc1c(NC(=O)c2cc(C(N)=O)nc3cc(F)ccc23)c(C(F)(F)F)nn1Cc1ccc(C#N)cc1
- activation [1]: 14.3%
- Potency [2]: inactive
- Potency [3]: inactive
- viability [4]: 101%
- Potency [6]: inactive
